# According to PubChem BioAssay (NCATS):
# Records with an inconclusive call do not appear. Where a call stands in place of a potency, no number is given. Active and inactive are the calls of the source. Calls come from the whole dose curve; as a rule, active = well fitted curve in the direction sought with a large enough effect; inconclusive = small, poorly fitted or top-dose-only effect, or another doubt; inactive = no such curve, though single readings can be large; an effect the other way counts as inactive or inconclusive.
# Test: qHTS for Inhibitors of Plasmodium falciparum (HB3) proliferation (AID 504318); note: nearly all actives have a fitted effect of over 60% in size; note: potency is the fitted concentration of half-maximal effect
# Details: P. falciparum HB3 in erythrocytes, SYBR Green DNA, 72 h; series mostly up to 7.21 µM
# In short: (§1)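 Erythrocytes infected with P. falciparum line (0.3% parasitemia, 2.5% hematocrit final) incubated with compounds 72 h at 37 °C, 5% CO2; SYBR Green lysis buffer added, fluorescence read next day. Normalized to 0.29 uM artemisinin and DMSO.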
row,Structure (SMILES),Potency
1,COC(=O)C1=C(C(=O)OC)[C@@H]2N(CC=C(C)C)c3ccccc3[C@@]23CCC(=O)N(Cc2cccc(C(F)(F)F)c2)C3=N1,2940 nM (active)
2,CCN1C(=NCCCOC(C)C)N[C@@H](CCc2ccccc2)[C@H](C(=O)NCCCOC(C)C)[C@H]1C,inactive
3,CCCCCCCC1=Cc2ccccc2C(CC(C)=O)N1C(=O)OC (stereo not given),1690 nM (active)
4,CC(C)=CCCC(C)=CCN1C(=O)[C@]2(O[C@H](COc3ccccc3)CC3=CCCC32)c2c(Br)cccc21 (stereo not given in full),1690 nM (active)
5,COC(=O)[C@]1(CC=Cc2ccccc2)C=C[C@@H](C)[C@H](c2ccccc2Br)N1C(=O)C(F)(F)F,1900 nM (active)
6,COc1ccc2c3c(c(=O)oc2c1)[C@H]1O[C@](CCCCN2C(=O)c4ccccc4C2=O)(Cc2cc(OC)c(OC)cc21)O3,1510 nM (active)
7,COc1cccc([C@H]2Oc3ccc(OC)cc3C(=NO[C@H](C)c3cn([C@H](CO)Cc4ccccc4)nn3)[C@H]2O)c1,inactive
8,CCCCC1=CC2=C(c3ccco3)C(=O)C(C)(OC(=O)c3ccc(OC)cc3)C(=O)C2=CN1C(CO)CO (stereo not given),inactive
9,CNc1ccccc1C(=O)OCC(C)=O,inactive
10,CC#C[C@H](C)[C@@H](OCOC)[C@H](C[C@H](C)Cc1cc(Br)cc(OCc2ccccc2)c1OC)OC,1690 nM (active)
11,O=C1CCCC=C1[C@@H](O)CCOC(c1ccccc1)(c1ccccc1)c1ccccc1,1510 nM (active)
12,CC(C)[C@@H](OCc1ccccc1)[C@H](C)CON=C1[C@H]2CCn3c(=O)n(-c4ccccc4)c(=O)n3[C@@H]2[C@H](O)[C@@H]2O[C@H]12,inactive
13,C=CCN1c2ccccc2[C@]23CCC(=O)N(CCOC)C2=NC(C(=O)OC)=C(C(=O)OC)[C@H]13,inactive
14,CC1=C(C)CC(c2ccccc2)C(C(=O)c2ccccc2O)C1 (stereo not given),inactive
15,N#CCCN(CC#Cc1ccccc1)OCc1ccccc1,inactive
16,c1ccc(CCc2nc(-c3ccccc3)oc2NC2CCCCC2)cc1,inactive
17,COC(=O)C1=C(C(=O)OC)[C@@H]2N(C)c3ccc(OC)cc3[C@@]23C[C@@H](C(=O)OC)N(C(=O)NCCBr)C3=N1,2130 nM (active)
18,CC1(C)CC(=O)C2=C(C1)O[C@@]1(c3ccsc3)Cc3cc(C#N)ccc3[C@H]2O1,inactive
19,Cc1ccc(S(=O)(=O)n2c3ccccc3c3nnc(C(=O)c4ccccc4)nc32)cc1,inactive

# Test: qHTS for Inhibitors of Plasmodium falciparum (CP250) proliferation (AID 504320)
# Details: P. falciparum CP250 in erythrocytes, SYBR Green DNA, 72 h; series mostly up to 6.7 µM
# In short: as §1
row,Structure (SMILES),Potency
1,COc1cccc(CO[C@H]2C=C[C@@H](c3ccccc3)O[C@H]2COC(C)=O)c1,inactive
2,COC1=C[C@H](C(=O)N[C@H]2CCCC[C@H]2NC(C)=O)[C@H](C)[C@@H](c2ccccc2)CC1=O,inactive
3,CC(C)=CCN1C(=O)[C@@]2(CC(C)=C[C@@H](COCc3ccccc3)O2)c2ccccc21,inactive
4,COC(=O)CCCC1=CC2=C(c3ccccc3)C(=O)C(C)(OC(=O)C3CCCC3)C(=O)C2=CN1Cc1ccc(OC)cc1 (stereo not given),inactive
5,CCc1cc2c(nc1CC)CCN(CCC(C)=NOC[C@@H](O)COCc1ccco1)C2,inactive
6,COC(=O)CCCC1=CC2=C(c3ccccc3)C(=O)C(C)(OC(=O)C3CCCC3)C(=O)C2=CN1c1ccc(OC)cc1 (stereo not given),inactive
7,COc1cc(CO[C@H]2C=C[C@@H](c3ccccc3)O[C@H]2CO)cc(OC)c1,inactive
8,C=CCNC(=O)N1CCc2nc(-c3ccc(OC)cc3C)c3c(c2C1)CO[C@@H](c1ccccc1)C3,inactive
9,Cn1c(-c2ccccc2)c(O)c(=O)c2ccccc21,inactive
10,CCCCC1=CC2=C(c3ccco3)C(=O)C(C)(OC(=O)c3ccc(OC)cc3)C(=O)C2=CN1C(CO)CO (stereo not given),inactive
11,CNc1ccccc1C(=O)OCC(C)=O,inactive
12,CC1=C2[C@H](O)[C@H]([C@@H](C)C(=O)NCCC(C)C)CC[C@@]2(C)C=CC1=O,inactive
13,COC(=O)c1ccc(CN2C(=O)[C@]3(OCCC=C[C@@H]3C)c3cc(OC)ccc32)cc1,inactive
14,COc1cccc([C@@H]2Oc3ccc(OC)cc3C[C@@H]2OC(=O)N[C@H]2CCCc3ccccc32)c1,inactive
15,CCN1C(=NCc2cccc(C(F)(F)F)c2)NC(c2cccs2)C(C(=O)OC)=C1C (stereo not given),inactive
16,CC1(OC(=O)C2CCCC2)C(=O)C=C2C=C(c3ccsc3)N(Cc3ccccc3)C=C2C1=O (stereo not given),inactive
17,C=CCN1c2ccccc2[C@]23CCC(=O)N(CCOC)C2=NC(C(=O)OC)=C(C(=O)OC)[C@H]13,inactive
18,CC1=C(C)CC(c2ccccc2)C(C(=O)c2ccccc2O)C1 (stereo not given),inactive
19,COc1ccc(O[C@H]2C=C[C@@H](c3ccccc3)O[C@H]2CON=C2c3cc(OC)ccc3O[C@H](c3cccc(OC)c3)[C@H]2O)cc1,inactive
20,COc1cccc([C@@H]2Oc3ccc(Br)cc3C(=O)[C@@H]2OC(=O)N[C@H]2CCCc3ccccc32)c1,inactive
21,CC(C)(C)OC(=O)N1CCC[C@@H]1C(O)(c1ccccc1)c1ccccc1,inactive
22,C=CCN1C(=O)[C@]2(O[C@H](C)CC3=CCCC32)c2c(Br)cccc21 (stereo not given in full),inactive
23,N#CCCN(CC#Cc1ccccc1)OCc1ccccc1,inactive
24,CC(CCC(=O)OC[C@H]1O[C@H](C#Cc2ccccc2)C=C[C@H]1Oc1ccc(C)cc1)=NO[C@H](C)c1cn([C@@H]2COC[C@@H]2O)nn1,inactive
25,CC1(OC(=O)C2CCCC2)C(=O)C=C2C=C(c3ccsc3)N(C3CCCCC3)C=C2C1=O (stereo not given),inactive
26,Cc1ccc(S(=O)(=O)n2c3ccccc3c3nnc(C(=O)c4ccccc4)nc32)cc1,inactive
